From PubChem BioAssay come the findings set out here.

The structures appear in SMILES notation. Active and inactive are the calls of the source.

Assay [1] deals with Albumin (Bos taurus) (UniProt P02769). The assay is described as follows: compounds binding labelled BSA control protein – biochemical, small-molecule microarray, Alexa647 label, 635/667 nm fluorescence, artefact control for SMM control protein annotation, profiling panel (AID 1118).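 Note: score merges 667 nm emission intensity and signal-to-noise per printed compound spot.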 The following applies: BSA-A647 binding, fluorescence 635 nm, higher = more signal.
The nature of assay [2]: probe aXIP binding to arrayed compounds – biochemical, NeuroSMM set, 635/667 nm fluorescence, primary screen (AID 1119).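 Note: probe is the protein aXip251-270 applied at 1 µg/mL to compound-printed slides; binding of probe to printed compounds measured as 667 nm fluorescence plus signal to noise.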 The following applies: small-molecule microarray, higher = more signal, called active from +8 up or from −8 down.
Assay [3] is described as follows: probe aNOTCH3 binding on compound microarray – biochemical, small-molecule microarray, 635/667 nm fluorescence, primary screen (AID 1120).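 Note: probe is a biotin-tagged antibody raised against NOTCH3 rather than NOTCH3 protein; score merges spot fluorescence near 667 nm with spot signal to noise.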 As to conditions: higher = more signal.
The nature of assay [4]: probe aNOTCH2 binding on compound microarray – biochemical, small-molecule microarray, 635/667 nm fluorescence, primary screen (AID 1121).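 Note: score merges feature fluorescence read at 667 nm with its signal to noise.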 As to conditions: higher = more signal.
For assay [5], the target named is Carbonic anhydrase 2 (Homo sapiens) (UniProt P00918). As to the kind of experiment: compounds binding carbonic anhydrase 2 – biochemical, small-molecule microarray, Alexa647-labelled CAII, profiling panel (AID 1122). The following applies: CAII-A647 binding fluorescence, higher = more signal.
A short description of assay [6]: COS7 lysate on small-molecule microarray, probe aHis, 635 nm (AID 1123).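 Note: z-score combines 667nm fluorescence intensity with signal-to-noise per printed compound spot.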 As to conditions: COS7 cell lysate, fluorescence, higher = more signal.
Assay [7] is described as follows: probe aLAP1 signal on lysate-treated microarray – cell lysate, small-molecule microarray, COS7 lysate, primary screen (AID 1124).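 Note: lysate comes from COS7 cells expressing LAP1 and is applied at 0.3 µg/mL; score merges spot fluorescence near 667 nm with signal-to-noise over triplicate slides.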 The following applies: probe aLAP1, fluorescence, higher = more signal.
The test system of assay [8] is Sam68 (KHDRBS1). The assay is described as follows: compounds binding KHDRBS1 protein – biochemical, small-molecule microarray, 635 nm fluorescence, primary screen (AID 1125).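 Note: score merges 667 nm channel intensity with signal to noise over triplicate slides.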 As to conditions: higher = more signal.
Assay [9] concerns Chordin-like protein 2 (CHRDL2). As to the kind of experiment: compounds binding chordin-like 2 – biochemical, small-molecule microarray, 635 nm fluorescence, primary screen (AID 1126).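 Note: printed compound slides probed with Chrdl2 protein at 4 µg/mL for 1 h at 4 C; score merges 667 nm emission intensity with signal to noise over three replicate slides.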 As to conditions: fluorescence 635 nm, higher = more signal.
In assay [10] the target is Concanavalin-A (Canavalia ensiformis) (UniProt P02866). As to the kind of experiment: compounds binding concanavalin A lectin – biochemical, small-molecule microarray, Alexa647 label, 635 nm, artefact control for SMM control protein annotation, primary screen (AID 1127).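 Note: z combines 667 nm emission intensity with signal-to-noise across three replicate slides.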 The following applies: ConA-A647 binding fluorescence, higher = more signal.
Assay [11] in a line: compounds binding Alexa647 anti-His antibody – biochemical, small-molecule microarray, 635 nm fluorescence, artefact control for SMM control protein annotation, primary screen (AID 1128).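 Note: score merges feature fluorescence with signal-to-noise for each printed compound spot.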 The following applies: higher = more signal.
For assay [12], the system named is Human papillomavirus type 1a E7 protein (residues 1-88). As to the kind of experiment: HPV1a E7 small-molecule binders, primary screen, biochemical, small-molecule microarray, residues 1-88, 635 nm (AID 1129). As to conditions: small-molecule microarray binding, fluorescence 635 nm; higher = more signal.
For assay [13], the target named is Focal adhesion kinase 1 (Homo sapiens) (UniProt Q05397). As to the kind of experiment: PTK2 protein binding on printed compound slides – biochemical, small-molecule microarray, 635/667 nm fluorescence, BSA, DTT, primary screen (AID 1130).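 Note: composite of spot emission at 667 nm and signal to noise over triplicate slides.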 The following applies: 635 nm fluorescence, higher = more signal.
For assay [14], the system named is Fibrinogen (Alexa647-labelled). As to the kind of experiment: Alexa647-fibrinogen binding to printed small molecules – biochemical, small-molecule microarray, 635/667 nm fluorescence, artefact control for SMM control-protein annotation, profiling panel (AID 1131).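 Note: z-score merges 667 nm fluorescence with per-spot signal-to-noise over triplicate slides.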 As to conditions: fibrinogen-A647 binding fluorescence, higher = more signal.
In assay [15] the target is Follistatin (Homo sapiens) (UniProt P19883). The assay is described as follows: FST protein binding to printed compounds – biochemical, small-molecule microarray, 635/667 nm fluorescence, primary screen (AID 1132). The following applies: 635 nm fluorescence, higher = more signal.
The target of assay [16] is Fibroblast growth factor 2 (Homo sapiens) (UniProt P09038). As to the kind of experiment: basic fibroblast growth factor binding to printed compounds – biochemical, small-molecule microarray, 635/667 nm fluorescence, primary screen (AID 1133). As to conditions: FGF2, fluorescence 635/667, higher = more signal.
Assay [17] in a line: JC-1 mitochondrial potential readout, lung cancer cells – cell-based, A549, JC-1 fluorescence, basal, 24 h, 100 nL, profiling panel (AID 1138).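 Note: A549 lung adenocarcinoma cells under basal conditions with no added stimulus; test concentration not given here.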 As to conditions: higher = more signal.
Assay [18] relates to Lefty1. As to the kind of experiment: Lefty1 protein binding to printed compounds – biochemical, small-molecule microarray, 635/667 nm fluorescence, primary screen (AID 1139). The following applies: fluorescence 635/667, higher = more signal.
Assay [19] relates to wheat germ agglutinin (Triticum aestivum), Alexa647-labelled. As to the kind of experiment: Alexa647-WGA lectin binding to printed small molecules – biochemical, small-molecule microarray, 635/667 nm fluorescence, artefact control for SMM control-protein annotation, profiling panel (AID 1140).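 Note: score merges 667 nm feature emission with signal to noise over triplicate slides.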 As to conditions: WGA-A647 binding, 635 nm fluorescence, higher = more signal.
Assay [20] concerns the target Luciferin 4-monooxygenase (Photinus pyralis) (UniProt P08659). The assay is described as follows: inhibition of purified Photinus pyralis luciferase – biochemical, luminescence, purified enzyme, 2006 set, primary screen (AID 1141).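 Note: cell-free assay with purified firefly luciferase at 100 ng per well in PBS; test concentration not given here.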 As to conditions: purified firefly luciferase, SteadyGlo luminescence, 30 min; higher = more signal, called active from +8 up or from −8 down.

Chain of Albumin (Bos taurus) (P02769 whole entry, looked up): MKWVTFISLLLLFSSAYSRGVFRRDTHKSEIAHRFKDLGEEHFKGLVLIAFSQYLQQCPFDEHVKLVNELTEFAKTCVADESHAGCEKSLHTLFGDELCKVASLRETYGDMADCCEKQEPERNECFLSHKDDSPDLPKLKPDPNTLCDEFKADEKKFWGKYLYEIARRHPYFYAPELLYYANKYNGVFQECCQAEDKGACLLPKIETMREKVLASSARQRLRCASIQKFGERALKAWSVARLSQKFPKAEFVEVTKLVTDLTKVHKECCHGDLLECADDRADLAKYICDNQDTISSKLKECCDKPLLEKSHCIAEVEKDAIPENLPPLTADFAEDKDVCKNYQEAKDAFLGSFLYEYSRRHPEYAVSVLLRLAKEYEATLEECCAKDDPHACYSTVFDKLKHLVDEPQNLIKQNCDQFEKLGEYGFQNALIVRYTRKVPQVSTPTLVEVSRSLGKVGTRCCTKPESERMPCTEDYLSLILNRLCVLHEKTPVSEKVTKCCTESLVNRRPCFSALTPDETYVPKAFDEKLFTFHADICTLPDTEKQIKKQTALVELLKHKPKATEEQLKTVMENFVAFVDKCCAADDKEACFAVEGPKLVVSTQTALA
Chain of Focal adhesion kinase 1 (Homo sapiens) (Q05397 whole entry, looked up): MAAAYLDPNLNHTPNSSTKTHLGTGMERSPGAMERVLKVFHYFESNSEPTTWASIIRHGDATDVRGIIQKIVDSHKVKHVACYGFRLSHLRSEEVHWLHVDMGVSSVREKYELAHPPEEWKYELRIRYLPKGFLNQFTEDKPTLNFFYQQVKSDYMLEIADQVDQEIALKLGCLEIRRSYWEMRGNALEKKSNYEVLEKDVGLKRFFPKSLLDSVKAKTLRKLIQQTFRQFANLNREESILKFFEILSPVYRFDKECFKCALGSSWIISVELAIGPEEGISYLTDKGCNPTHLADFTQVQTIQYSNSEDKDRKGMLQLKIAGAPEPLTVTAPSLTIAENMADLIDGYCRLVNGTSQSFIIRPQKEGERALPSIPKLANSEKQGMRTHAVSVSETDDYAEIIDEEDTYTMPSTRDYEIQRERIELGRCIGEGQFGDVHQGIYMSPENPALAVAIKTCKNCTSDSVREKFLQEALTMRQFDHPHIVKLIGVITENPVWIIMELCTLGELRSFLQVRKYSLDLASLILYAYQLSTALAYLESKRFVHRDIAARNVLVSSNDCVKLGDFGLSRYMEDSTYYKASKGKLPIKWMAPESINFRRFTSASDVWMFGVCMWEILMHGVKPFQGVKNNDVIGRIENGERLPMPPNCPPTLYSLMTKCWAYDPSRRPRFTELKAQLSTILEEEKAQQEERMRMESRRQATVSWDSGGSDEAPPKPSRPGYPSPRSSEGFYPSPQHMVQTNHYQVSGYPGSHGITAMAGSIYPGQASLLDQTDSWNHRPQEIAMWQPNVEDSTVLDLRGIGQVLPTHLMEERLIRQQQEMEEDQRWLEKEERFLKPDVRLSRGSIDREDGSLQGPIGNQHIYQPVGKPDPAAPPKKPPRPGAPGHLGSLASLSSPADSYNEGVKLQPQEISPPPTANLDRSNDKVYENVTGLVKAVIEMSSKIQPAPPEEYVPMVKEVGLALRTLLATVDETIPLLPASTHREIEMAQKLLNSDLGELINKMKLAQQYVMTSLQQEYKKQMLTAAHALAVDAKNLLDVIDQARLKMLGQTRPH
Chain of Follistatin (Homo sapiens) (P19883 whole entry, looked up): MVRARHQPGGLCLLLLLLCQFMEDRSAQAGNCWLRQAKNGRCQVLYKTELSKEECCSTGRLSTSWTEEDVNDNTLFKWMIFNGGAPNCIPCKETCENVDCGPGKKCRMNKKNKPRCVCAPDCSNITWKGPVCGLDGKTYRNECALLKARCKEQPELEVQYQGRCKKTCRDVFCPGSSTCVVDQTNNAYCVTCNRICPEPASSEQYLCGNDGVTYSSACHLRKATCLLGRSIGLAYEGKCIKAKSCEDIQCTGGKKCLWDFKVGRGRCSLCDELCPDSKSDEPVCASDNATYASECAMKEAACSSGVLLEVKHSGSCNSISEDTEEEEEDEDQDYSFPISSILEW
Chain of Luciferin 4-monooxygenase (Photinus pyralis) (P08659 whole entry, looked up): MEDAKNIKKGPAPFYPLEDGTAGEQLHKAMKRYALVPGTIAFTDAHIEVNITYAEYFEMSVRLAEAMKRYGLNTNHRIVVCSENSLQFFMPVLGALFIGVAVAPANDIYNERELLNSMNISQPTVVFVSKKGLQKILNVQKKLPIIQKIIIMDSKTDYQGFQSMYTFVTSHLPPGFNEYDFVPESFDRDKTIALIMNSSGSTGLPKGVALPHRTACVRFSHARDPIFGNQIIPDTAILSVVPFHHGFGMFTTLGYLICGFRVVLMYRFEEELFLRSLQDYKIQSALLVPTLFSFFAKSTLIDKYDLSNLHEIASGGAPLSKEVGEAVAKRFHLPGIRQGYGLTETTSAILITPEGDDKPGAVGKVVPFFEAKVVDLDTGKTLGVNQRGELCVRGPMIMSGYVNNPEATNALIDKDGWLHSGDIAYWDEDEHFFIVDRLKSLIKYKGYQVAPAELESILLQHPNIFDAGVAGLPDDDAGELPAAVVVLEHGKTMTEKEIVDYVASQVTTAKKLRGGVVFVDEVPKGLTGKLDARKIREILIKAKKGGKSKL
Chain of Fibroblast growth factor 2 (Homo sapiens) (P09038 whole entry, looked up): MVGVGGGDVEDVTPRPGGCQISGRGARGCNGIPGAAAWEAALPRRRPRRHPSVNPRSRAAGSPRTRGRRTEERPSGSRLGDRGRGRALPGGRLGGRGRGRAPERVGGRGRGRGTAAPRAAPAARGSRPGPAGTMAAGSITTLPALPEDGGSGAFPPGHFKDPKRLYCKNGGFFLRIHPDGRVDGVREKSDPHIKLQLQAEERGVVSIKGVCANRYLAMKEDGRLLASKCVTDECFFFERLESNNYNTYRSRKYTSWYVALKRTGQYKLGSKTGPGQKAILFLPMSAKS
Chain of Concanavalin-A (Canavalia ensiformis) (P02866 whole entry, looked up): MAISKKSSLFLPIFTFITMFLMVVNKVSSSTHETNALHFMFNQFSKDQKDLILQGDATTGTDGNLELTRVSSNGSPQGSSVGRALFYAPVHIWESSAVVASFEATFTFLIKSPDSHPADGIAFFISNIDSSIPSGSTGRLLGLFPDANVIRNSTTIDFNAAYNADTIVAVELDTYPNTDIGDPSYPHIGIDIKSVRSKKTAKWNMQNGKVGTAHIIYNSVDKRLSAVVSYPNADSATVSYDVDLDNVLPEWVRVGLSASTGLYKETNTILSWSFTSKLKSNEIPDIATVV

On to `CC1CC/C=C\[C@H]2OC34C=CCN(Cn5nnc6ccccc65)C(=O)[C@H]3N(C(C)CO)C(=O)[C@@H]4C2C(=O)O1` (stereo not given in full), for which the composite z-score is -0.178 in assay [1]; -0.1 in [3]; -0.189 in assay [4]; 0.797 in assay [5]; -0.0502 in assay [6]; 0.0114 in [7]. Also, the composite z-score in [8] was -0.579; in [9], -0.764; in assay [10], -0.309; in [11], 0.52; in assay [12] it was -1.01; in assay [13], -0.305. Besides, the composite z-score in [14] is -0.559; in [15] it was -0.491; in assay [16] it was -1.01; in assay [18] it was -0.328; in [19], -0.462. Also, the composite Z-score in assay [2] was -0.105 (inactive). Also, the z-score was 0.417 in assay [17] and -0.223 (inactive) in assay [20].

Consider `CCOC(=O)[C@H]1C/C=C/C[C@H](C(=O)OCC)C(=O)O[C@H]2[C@@H](OC)O[C@H](CO)[C@@H](OC(=O)Nc3ccc(Br)cc3)[C@@H]2OC1=O`, for which the composite z-score in [1] was 0.827; in assay [3], -0.122; in assay [4], -0.0863; in [5], 0.516; in assay [6], 2.22; in [7], 0.704. Besides, the composite z-score was 1.3 in assay [8]; -0.12 in assay [9]; 1.09 in assay [10]; 0.441 in assay [11]; 1.21 in assay [12]; 0.361 in assay [13]. Besides, the composite z-score was 0.708 in assay [14]; 0.623 in [15]; 0.376 in assay [16]; 0.588 in assay [18]; 1.21 in assay [19]. Further, in [2], the composite Z-score was 0.285 (inactive). Moreover, the z-score in [17] is -2.32; in assay [20] it was -1.72 (inactive).

On to `CCCC[C@@H]1C[C@H]1[C@@H](NC(=O)c1ccccc1)c1ccccc1C(F)(F)F`, for which the composite z-score was 1.01 in assay [1]; 0.0493 in [3]; 0.0116 in assay [4]; 0.412 in assay [5]; 3.03 in [6]; 0.13 in assay [7]. Besides, the composite z-score amounted to 1.14 in assay [8]; 0.377 in assay [9]; 1.17 in [10]; 0.412 in [11]; 1.22 in assay [12]; 0.826 in assay [13]. The composite z-score in assay [14] is 1.03; in assay [15], 0.243; in assay [16], -0.113; in assay [18], -0.826; in assay [19] it was 1.17. Moreover, in assay [2], the composite Z-score is -0.814 (inactive). The z-score in assay [17] was 0.294; in assay [20], 1.31 (inactive).

On to `O=C1O[C@@H](c2ccccc2)[C@@H](c2ccccc2)N2[C@@H](c3ccc(O)cc3)[C@]3(C(=O)Nc4ccccc43)[C@@H](C(=O)N3CCN(c4ncccn4)CC3)[C@H]12`, for which the composite z-score in assay [1] was 0.689; in assay [3] it was -0.122; in [4], -0.154; in assay [5] it was 0.686; in [6], 0.456; in [7] it was 0.613. For the same molecule, the composite z-score in assay [8] was 0.528; in [9] it was -0.571; in assay [10], 0.474; in assay [11], 0.265; in [12], 1.19; in assay [13], 0.225. Moreover, the composite z-score in assay [14] is 0.179; in assay [15] it was 0.169; in assay [16], -0.0433; in assay [18], -0.173; in [19] it was -0.387. In addition, in assay [2], the composite Z-score was 5.4 (inactive). Also, the z-score in assay [17] is 0.948; in [20], -1.51 (inactive).

On to `O=C1c2ccccc2[C@](Cc2ccccc2I)(C(=O)NCc2ccccc2)[C@H](c2ccc(CO)cc2)N1Cc1ccccc1C(F)(F)F`, for which the composite z-score in [1] was 0.609; in assay [3] it was -0.253; in assay [4] it was -0.11; in [5], 0.631; in assay [6] it was 1.37; in assay [7] it was 0.595. Moreover, the composite z-score is 0.514 in assay [8]; -1.84 in assay [9]; -0.32 in assay [10]; -0.77 in assay [11]; -0.455 in assay [12]; -0.328 in [13]. The composite z-score in assay [14] was -0.373; in assay [15], -1.2; in [16], -1.36; in assay [18] it was -1.22; in assay [19], -1.12. Further, the composite Z-score in assay [2] is -0.342 (inactive). Besides, the z-score was 1.11 in assay [17] and -1.09 (inactive) in [20].
